The target in experiment [1] is human Protein Tyrosine Phosphatase Receptor Type M (PTPRM), PTPRM (gene 5797) (UniProt P28827). Put plainly: NVS_ENZ_hPTPRM: NovaScreen (NVS) Enzymatic Assay for human Protein Tyrosine Phosphatase Receptor Type M (PTPRM) (AID 2283215). The procedure, abridged: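 Cell-free recombinant PTPRM with fluorogenic substrate; product separated from substrate by electrophoretic mobility shift and read by fluorescence, 1.33 h after dosing. Primary screen single concentration (25 uM) in duplicate; actives retested in concentration series; loss of signal versus DMSO.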

Experiment [2] addresses rat Constitutive Nitric Oxide Synthase (CNOS), Nos1 (gene 24598) (UniProt P29476). Put plainly: NVS_ENZ_rCNOS: NovaScreen (NVS) Enzymatic Assay for rat Constitutive Nitric Oxide Synthase (CNOS) (AID 2283236). The procedure, abridged:
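Enzyme activity in rat brain membrane preparation, read 1 h after dosing by filter-based radiometric scintillation counting. Primary screen in duplicate at 25 uM; actives (e.g., ≥30% inhibition) then run in concentration-response up to 50 uM.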

The nature of experiment [3]: NVS_GPCR_bNPY_NonSelective: NovaScreen (NVS) G Protein-Coupled Receptor Assay for bovine Neuropeptide Y (NPY) Receptor, Non-selective Binding (AID 2283245). The procedure, abridged: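 Bovine hippocampal membranes incubated 1 hour with radioligand and test chemical. Bound ligand measured by filter-based scintillation counting. Single-concentration screen at 25 uM in duplicate, then concentration-response up to 50 uM.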

Experiment [4] has as its target human Vascular Endothelial Growth Factor Receptor 1 (VEGFR1), FLT1 (gene 2321) (UniProt P17948). Put plainly: NVS_ENZ_hVEGFR1: NovaScreen (NVS) Enzymatic Assay for human Vascular Endothelial Growth Factor Receptor 1 (VEGFR1) (AID 2283226). In outline:
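Cell-free assay of recombinant human VEGFR1 kinase with substrate, measured 1 h after dosing; fluorescence with electrophoretic mobility-shift separation of substrate and product, referenced to DMSO; primary screen at 25 uM in duplicate, actives then run in concentration series.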

Experiment [5] deals with sheep Cyclooxygenase-2 (Cox2), PTGS2 (gene 443460) (UniProt P79208). Put plainly: NVS_ENZ_oCOX2: NovaScreen (NVS) Enzymatic Assay for sheep Cyclooxygenase-2 (Cox2) (AID 2283231). The procedure, abridged:
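Enzyme extracted from ovine placenta tested cell-free; activity read colorimetrically by absorbance 0.66 hour after dosing. Primary screen in duplicate at 25 uM; hits rerun as concentration series to 50 uM, loss of signal versus DMSO baseline.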

The target of experiment [6] is rat Catechol-O-Methyl Transferase (COMT), Comt (gene 24267) (UniProt P22734). Put plainly: NVS_ENZ_rCOMT: NovaScreen (NVS) Enzymatic Assay for rat Catechol-O-Methyl Transferase (COMT) (AID 2283235). In outline:
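Cell-free enzyme activity with protein extracted from rat dorsal striatum, measured by HPLC with absorbance detection. Compounds screened at 25 uM in duplicate; actives then run in concentration-response up to 50 uM, loss of signal versus DMSO.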

Experiment [7] has as its system bovine Histamine 1 Receptor (H1), gene 281231. Put plainly: NVS_GPCR_bH1: NovaScreen (NVS) G Protein-Coupled Receptor Assay for bovine Histamine 1 Receptor (H1) (AID 2283246). The procedure, abridged:
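Radioligand displacement on bovine cerebellar membranes, 1 h after dosing, filter-based scintillation read-out; loss of signal vs DMSO. Duplicate single-concentration screen at 25 uM, then concentration-response up to 50 uM for hits.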

Experiment [8] has as its system guinea pig Leukotriene B4 Receptor (LTB4), gene 100379538. Put plainly: NVS_GPCR_gLTB4: NovaScreen (NVS) G Protein-Coupled Receptor Assay for guinea pig Leukotriene B4 Receptor (LTB4) (AID 2283247). In outline: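 Radioligand displacement on guinea pig spleen membranes, filter-based scintillation counting 2 h after dosing. Primary duplicate single point at 25 uM; hits over threshold (e.g. 30% inhibition) run in concentration-response up to 50 uM, DMSO baseline.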

In experiment [9] the target is human Vascular Endothelial Growth Factor Receptor 2 (VEGFR2), KDR (gene 3791) (UniProt P35968). Put plainly: NVS_ENZ_hVEGFR2: NovaScreen (NVS) Enzymatic Assay for human Vascular Endothelial Growth Factor Receptor 2 (VEGFR2) (AID 2283230). In outline:
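Cell-free recombinant VEGFR2 kinase, fluorescent substrate with electrophoretic mobility-shift separation; read 1 h after dosing. Screened at 25 uM in duplicate, hits to concentration-response up to 50 uM; loss-of-signal versus DMSO.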

Experiment [10] concerns the target sheep Cyclooxygenase-1 (Cox1), PTGS1 (gene 443551) (UniProt P05979). Put plainly: NVS_ENZ_oCOX1: NovaScreen (NVS) Enzymatic Assay for sheep Cyclooxygenase-1 (Cox1) (AID 2283239).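 Further: actives reduce cyclooxygenase activity so potencies are for inhibitors.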 In outline: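 Native ovine seminal vesicle protein serves as enzyme source in this biochemical assay. Colorimetric signal is recorded 0.66 h after chemical addition, and decreases versus the DMSO control define activity.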

Experiment [11] addresses Adenosine receptor A1 (Bos taurus) (UniProt P28190). Put plainly: NVS_GPCR_bAdoR_NonSelective: NovaScreen (NVS) G Protein-Coupled Receptor Assay for bovine Adenosine Receptor (AdoR), Non-selective Binding (AID 2283244). In outline: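 Bovine striatal membranes, radioligand displacement binding, 1 h after dosing, filter-based scintillation counting. Screened in duplicate at 25 uM, then concentration-response up to 50 uM; loss of specific binding relative to DMSO.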

For experiment [12], the system named is bovine Angiotensin II Receptor Type 2 (AT2), gene 407157. Put plainly: NVS_GPCR_bAT2: NovaScreen (NVS) G Protein-Coupled Receptor Assay for bovine Angiotensin II Receptor Type 2 (AT2) (AID 2283240). The procedure, abridged: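 Radioligand displacement on bovine cerebellar membranes, 1 hour incubation, filter-based scintillation counting; loss of signal vs DMSO. Duplicate single-point screen at 25 uM, then concentration-response to 50 uM maximum.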

The target of experiment [13] is rabbit Imidazoline 2 Central (I2C), CKB (gene 100009085) (UniProt P00567). Put plainly: NVS_ENZ_rabI2C: NovaScreen (NVS) Enzymatic Assay for rabbit Imidazoline 2 Central (I2C) (AID 2283228). The procedure, abridged: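 Rabbit brain membranes, cell-free; readout by filter-based scintillation counting 1.5 hours after dosing, loss of signal vs DMSO. Initial duplicate test at 25 uM, then concentration-response with 50 uM top concentration.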
rabbit Imidazoline 2 Central (I2C), CKB (gene 100009085), sequence (P00567 whole entry, looked up): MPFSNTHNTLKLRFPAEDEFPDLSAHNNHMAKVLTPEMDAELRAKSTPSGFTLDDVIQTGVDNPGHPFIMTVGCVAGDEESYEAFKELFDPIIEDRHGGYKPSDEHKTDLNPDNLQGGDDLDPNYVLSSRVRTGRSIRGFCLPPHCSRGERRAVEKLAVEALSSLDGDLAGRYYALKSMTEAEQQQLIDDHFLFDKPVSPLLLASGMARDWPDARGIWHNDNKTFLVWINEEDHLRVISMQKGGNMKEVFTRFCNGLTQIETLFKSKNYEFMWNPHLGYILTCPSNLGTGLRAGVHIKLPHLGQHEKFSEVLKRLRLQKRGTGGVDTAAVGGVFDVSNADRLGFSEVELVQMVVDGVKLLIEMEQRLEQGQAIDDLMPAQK

The target of experiment [14] is bovine Dopamine Receptor (DR), Non-selective Binding, DRD1 (gene 281125) (UniProt Q95136). Put plainly: NVS_GPCR_bDR_NonSelective: NovaScreen (NVS) G Protein-Coupled Receptor Assay for bovine Dopamine Receptor (DR), Non-selective Binding (AID 2283241). The procedure, abridged: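 Bovine striatal membranes; radioligand displacement read by filtration and scintillation counting 1 h after dosing, loss of signal vs DMSO. Screened in duplicate at 25 uM, then concentration-response for hits.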
bovine Dopamine Receptor (DR), Non-selective Binding, DRD1 (gene 281125), sequence (Q95136 whole entry, looked up): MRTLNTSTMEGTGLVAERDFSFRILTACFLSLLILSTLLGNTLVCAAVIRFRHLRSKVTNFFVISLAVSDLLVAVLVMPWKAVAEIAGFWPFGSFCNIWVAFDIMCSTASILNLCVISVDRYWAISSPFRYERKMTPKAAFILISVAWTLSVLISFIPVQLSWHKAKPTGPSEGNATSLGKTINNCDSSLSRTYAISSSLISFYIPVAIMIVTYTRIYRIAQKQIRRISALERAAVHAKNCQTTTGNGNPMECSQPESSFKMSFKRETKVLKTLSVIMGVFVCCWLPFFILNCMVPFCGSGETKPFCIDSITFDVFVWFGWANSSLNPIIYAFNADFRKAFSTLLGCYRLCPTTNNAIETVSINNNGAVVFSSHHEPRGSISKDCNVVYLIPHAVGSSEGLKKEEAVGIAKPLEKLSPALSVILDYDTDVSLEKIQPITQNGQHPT

Records with an inconclusive call do not appear. The source made the active and inactive calls. How the source made its calls: active means hit-call score of the fitted dose curve at least 0.9, where 1 is the maximum; inconclusive means response in the unintended direction; inactive means score below 0.9.

sheep Cyclooxygenase-1 (Cox1), PTGS1 (gene 443551), sequence (P05979 whole entry, looked up): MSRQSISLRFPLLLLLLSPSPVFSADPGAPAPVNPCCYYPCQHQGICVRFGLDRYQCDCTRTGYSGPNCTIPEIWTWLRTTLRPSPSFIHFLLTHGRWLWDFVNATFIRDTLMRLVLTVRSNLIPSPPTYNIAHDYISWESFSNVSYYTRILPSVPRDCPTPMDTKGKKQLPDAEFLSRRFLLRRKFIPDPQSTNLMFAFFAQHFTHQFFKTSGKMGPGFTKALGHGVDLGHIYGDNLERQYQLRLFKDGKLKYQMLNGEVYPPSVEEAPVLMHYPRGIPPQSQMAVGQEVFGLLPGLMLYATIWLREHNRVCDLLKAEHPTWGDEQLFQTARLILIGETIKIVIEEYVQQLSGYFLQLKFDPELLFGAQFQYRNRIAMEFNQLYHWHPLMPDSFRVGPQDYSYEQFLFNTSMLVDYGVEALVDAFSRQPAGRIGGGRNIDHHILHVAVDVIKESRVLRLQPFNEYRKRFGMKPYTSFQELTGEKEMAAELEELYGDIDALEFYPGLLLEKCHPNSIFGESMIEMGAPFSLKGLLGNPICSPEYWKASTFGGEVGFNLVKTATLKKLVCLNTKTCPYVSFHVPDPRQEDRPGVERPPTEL
rat Catechol-O-Methyl Transferase (COMT), Comt (gene 24267), sequence (P22734 whole entry, looked up): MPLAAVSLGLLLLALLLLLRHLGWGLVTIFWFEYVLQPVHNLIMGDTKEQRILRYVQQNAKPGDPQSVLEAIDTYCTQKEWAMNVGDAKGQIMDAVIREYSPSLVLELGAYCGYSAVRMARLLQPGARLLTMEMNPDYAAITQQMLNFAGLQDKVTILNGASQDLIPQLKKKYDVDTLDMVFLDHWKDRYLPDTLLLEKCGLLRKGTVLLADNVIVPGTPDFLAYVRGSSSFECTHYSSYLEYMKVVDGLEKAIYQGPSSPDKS
Adenosine receptor A1 (Bos taurus), sequence (P28190 whole entry, looked up): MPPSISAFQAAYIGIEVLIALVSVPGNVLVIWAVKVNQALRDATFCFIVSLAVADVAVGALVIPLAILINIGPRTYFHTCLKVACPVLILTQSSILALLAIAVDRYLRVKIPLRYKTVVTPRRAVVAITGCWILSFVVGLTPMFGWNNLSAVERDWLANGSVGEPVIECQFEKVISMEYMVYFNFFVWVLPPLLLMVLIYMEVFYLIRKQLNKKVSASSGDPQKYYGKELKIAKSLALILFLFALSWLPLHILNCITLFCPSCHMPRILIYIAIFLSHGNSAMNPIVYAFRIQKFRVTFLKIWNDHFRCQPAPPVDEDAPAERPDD
human Vascular Endothelial Growth Factor Receptor 2 (VEGFR2), KDR (gene 3791), sequence (P35968 whole entry, looked up): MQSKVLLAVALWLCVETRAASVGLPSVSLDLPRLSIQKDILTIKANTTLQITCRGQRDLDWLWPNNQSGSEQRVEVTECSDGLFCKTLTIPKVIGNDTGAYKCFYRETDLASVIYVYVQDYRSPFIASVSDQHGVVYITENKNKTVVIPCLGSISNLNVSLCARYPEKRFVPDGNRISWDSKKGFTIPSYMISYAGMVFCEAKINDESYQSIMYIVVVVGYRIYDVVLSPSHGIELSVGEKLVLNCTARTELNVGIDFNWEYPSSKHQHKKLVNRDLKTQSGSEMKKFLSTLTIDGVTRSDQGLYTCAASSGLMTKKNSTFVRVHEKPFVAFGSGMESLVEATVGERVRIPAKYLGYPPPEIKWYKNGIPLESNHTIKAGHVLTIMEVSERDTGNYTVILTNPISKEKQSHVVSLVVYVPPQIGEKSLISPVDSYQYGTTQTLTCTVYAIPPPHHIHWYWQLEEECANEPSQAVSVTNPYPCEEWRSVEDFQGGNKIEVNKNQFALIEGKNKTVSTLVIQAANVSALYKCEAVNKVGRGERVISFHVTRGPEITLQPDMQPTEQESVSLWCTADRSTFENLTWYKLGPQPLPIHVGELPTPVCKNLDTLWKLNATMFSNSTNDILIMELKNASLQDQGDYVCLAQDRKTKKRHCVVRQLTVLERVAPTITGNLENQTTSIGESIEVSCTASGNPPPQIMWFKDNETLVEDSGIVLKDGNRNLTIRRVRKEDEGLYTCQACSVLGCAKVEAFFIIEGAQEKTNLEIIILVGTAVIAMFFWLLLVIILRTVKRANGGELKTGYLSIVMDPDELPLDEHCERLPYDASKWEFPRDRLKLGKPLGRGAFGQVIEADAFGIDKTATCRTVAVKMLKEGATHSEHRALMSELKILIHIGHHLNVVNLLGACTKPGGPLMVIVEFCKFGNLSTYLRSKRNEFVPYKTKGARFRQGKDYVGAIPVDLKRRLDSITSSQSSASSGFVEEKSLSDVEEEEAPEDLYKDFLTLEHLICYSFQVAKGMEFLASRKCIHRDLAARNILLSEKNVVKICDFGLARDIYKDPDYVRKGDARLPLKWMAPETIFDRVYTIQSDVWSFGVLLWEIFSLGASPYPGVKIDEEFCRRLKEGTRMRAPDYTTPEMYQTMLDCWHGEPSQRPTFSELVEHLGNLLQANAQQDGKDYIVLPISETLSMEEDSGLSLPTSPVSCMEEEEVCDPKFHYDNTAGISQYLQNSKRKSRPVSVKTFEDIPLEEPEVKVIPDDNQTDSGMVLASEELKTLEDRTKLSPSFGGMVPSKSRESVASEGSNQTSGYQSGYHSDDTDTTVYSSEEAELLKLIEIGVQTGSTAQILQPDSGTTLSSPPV
sheep Cyclooxygenase-2 (Cox2), PTGS2 (gene 443460), sequence (P79208 whole entry, looked up): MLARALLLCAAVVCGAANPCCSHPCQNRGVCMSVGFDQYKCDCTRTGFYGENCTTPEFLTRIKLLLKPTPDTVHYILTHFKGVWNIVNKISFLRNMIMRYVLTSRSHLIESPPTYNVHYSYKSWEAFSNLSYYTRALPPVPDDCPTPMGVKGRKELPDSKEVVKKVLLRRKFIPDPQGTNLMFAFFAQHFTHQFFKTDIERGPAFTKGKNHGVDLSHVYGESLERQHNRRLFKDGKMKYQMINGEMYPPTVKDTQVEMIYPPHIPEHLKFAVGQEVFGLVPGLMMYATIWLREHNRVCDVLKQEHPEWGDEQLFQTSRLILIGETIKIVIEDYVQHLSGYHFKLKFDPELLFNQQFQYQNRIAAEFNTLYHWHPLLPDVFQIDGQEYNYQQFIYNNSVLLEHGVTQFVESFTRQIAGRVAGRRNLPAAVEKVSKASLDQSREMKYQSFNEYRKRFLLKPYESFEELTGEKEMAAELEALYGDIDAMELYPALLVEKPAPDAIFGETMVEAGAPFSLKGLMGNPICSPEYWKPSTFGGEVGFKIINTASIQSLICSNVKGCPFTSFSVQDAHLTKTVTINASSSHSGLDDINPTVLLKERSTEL

With `CCN(CC)C(=O)c1cc(S(=O)(=O)Cc2ccccc2)c(N2CCC(c3ccccc3)CC2)cc1N(CC)CCN(C)C`, the compound was classed as inactive in experiment [1], in experiment [2] and in experiment [3].
Take `Cc1cc2c(cc1C(F)(F)F)N(C(=O)Nc1ccc(Oc3cccnc3C)nc1)CC2`: the call in [4] was inactive.
Regarding `COc1cc(C(=O)NC2CCN(C)CC2)ccc1Nc1ncc2c(n1)N(C1CCCC1)CC(F)(F)C(=O)N2C`, the concentration at half-maximal activity (AC50) in [5] is 15.2 µM (active).
For `O=C1O[C@H]([C@@H](O)CO)C(O)=C1O`, the AC50 in [6] is 11.5 µM (active).
As for `COc1ccc2cc(S(=O)(=O)N[C@H](CC(=O)N[C@H](Cc3ccc(CN4[C@H](C)CCC[C@@H]4C)cc3)C(=O)N(C)C(C)C)c3ccc4c(c3)OCO4)ccc2c1`, the AC50 in experiment [3] was 10.7 µM (active).
Regarding `Cc1oc2c(NC(=O)c3c(Cl)cccc3Cl)cccc2c1C(C)(C)O`, the concentration at half-maximal activity (AC50) in [7] was 25 µM (active).
Same read-out and setting: the result for `O=C1c2ccccc2C(=O)N1CCc1noc(-c2ccc(CN3CCCCCC3)s2)n1` reads 12.1 µM (active).
As for `CCCCCCCCCC(=O)O`, the compound was classed as inactive in experiment [8].
For `O=C(O)Cc1cc(I)c(Oc2ccc(O)c(I)c2)c(I)c1`, the AC50 in experiment [8] was 0.623 µM (active).
Take `CCN(Cc1cccnc1)C(=O)c1cccc(Cl)c1[C@]1(C)C(=O)N(Cc2ccc(OC)cc2OC)c2ccc(Cl)cc21`: the outcome in [9] and in [3] was inactive.
For `Cc1ccc2oc(CN(Cc3ccccc3)C(=O)Nc3c(F)cc(F)cc3F)c(-c3ccc(Cl)cc3)c2c1`, the outcome in experiment [7] was inactive.
In the case of `CO[C@H]1/C=C/O[C@@]2(C)Oc3c(C)c(O)c4c(O)c(c(/C=N/N5CCN(C)CC5)c(O)c4c3C2=O)NC(=O)/C(C)=C\C=C\[C@H](C)[C@H](O)[C@@H](C)[C@@H](O)[C@@H](C)[C@H](OC(C)=O)[C@@H]1C`, the AC50 is 7.74 µM (active) in [5] and 3.36 µM (active) in [10].
Regarding `CC(C)(C)c1cc(/C=C2\SC(N)=NC2=O)cc(C(C)(C)C)c1O`, the compound was classed as inactive in [9], in experiment [10], in experiment [11] and in [7].
For the compound `CN(C[C@@H](CC[N+]12CCC(C3CCCCC3)(CC1)CC2)c1ccc(Cl)c(Cl)c1)C(=O)c1cc(C(F)(F)F)cc(C(F)(F)F)c1`, the AC50 was 36.7 µM (active) in experiment [12] and 0.166 µM (active) in experiment [8].
`CN(C)c1ccc(C(=C2C=CC(=[N+](C)C)C=C2)c2ccc(N(C)C)cc2)cc1`: the call in experiment [13] was inactive. Also, the AC50 is 0.572 µM (active) in experiment [9], 13.6 µM (active) in [11] and 11.2 µM (active) in experiment [3].
`CC1=CC(=O)/C(=C(/C)O)C(=O)O1`: the call in experiment [5] was inactive.
For `CCCCOC(=O)c1ccc(O)cc1`, the compound was called inactive in experiment [9] and in experiment [2]. In experiment [5], the AC50 is 7.62 µM (active).
For the compound `CCOC(=O)O[C@H](C)OC(=O)c1ccc2c(c1)cc(C(=O)NC1CCN(C(C)C)CC1)n2Cc1cc(-c2ccc(Cl)s2)on1`, in experiment [3], the AC50 is 23.6 µM (active).
As for `CC(C)(O)c1ccc(CNC(=O)c2cccnc2Oc2ccc3nonc3c2)cc1`, the AC50 in [8] was 0.646 µM (active).
For the compound `CCCCCc1ccc(N)cc1`, the AC50 in experiment [10] is 7.04 µM (active).
For the compound `CCCCCCCCCCCO`, the result in [9] and in experiment [3] was inactive.
Take `CC[C@H](NC(=O)c1cc(F)ccc1NS(=O)(=O)c1cccc2cccnc12)c1ccccc1`: the result in experiment [10] was inactive. In addition, the AC50 in experiment [8] was 0.206 µM (active).
As for `CC/C(=C(/CC)c1ccc(O)cc1)c1ccc(O)cc1`, the compound was classed as inactive in experiment [10].
Turning to `COc1cccc([C@H](O)C2CCN(CCc3ccc(F)cc3)CC2)c1OC`, the AC50 is 12.7 µM (active) in [13], 5.96 µM (active) in [14] and 5.41 µM (active) in experiment [7].
Turning to `CCCOC(=O)c1cc(O)c(O)c(O)c1`, the AC50 in experiment [5] is 14.8 µM (active); in experiment [6], 0.454 µM (active); in [10] it was 12 µM (active). The result in experiment [8] was inactive.
Turning to `CCCCCCCCCCCC[N+](C)(C)C`, the AC50 in experiment [13] is 2.13 µM (active). Further, the compound was called inactive in experiment [3].
In the case of `CCCCCCCCOC(=O)c1cc(O)c(O)c(O)c1`, the concentration at half-maximal activity (AC50) in experiment [5] was 18.3 µM (active); in [6], 2.54 µM (active). In addition, the compound was called inactive in experiment [10].
Regarding `NCc1cccc(C2CCN(C(=O)c3ccc(C#Cc4ccccc4F)o3)CC2)c1`, the AC50 in experiment [13] was 7.1 µM (active); in experiment [3], 25 µM (active).
Regarding `CCCCCCCCCCCCO`, the result in experiment [9] was inactive.
With `CC1(C)NC(=O)N(c2ccc([N+](=O)[O-])c(C(F)(F)F)c2)C1=O`, in experiment [11], the AC50 was 9.79 µM (active).
As to `O=CCCCC=O`, in [5], the AC50 is 15.4 µM (active). Also, the result in experiment [7] was inactive.
On to `Cc1c2ccccc2c(C)c2c1ccc1ccccc12`, for which, in [9], the call was inactive. Besides, the concentration at half-maximal activity (AC50) in experiment [10] was 43.3 µM (active).
As for `CN(C)C(=O)C1(N2CCCCC2)CCN(CC[C@@]2(c3ccc(Cl)c(Cl)c3)CN(C(=O)c3ccccc3)CCO2)CC1`, the outcome in experiment [9] was inactive. Also, the AC50 was 4.5 µM (active) in experiment [14] and 15.1 µM (active) in experiment [3].
In the case of `c1ccc(C[n+]2cccc3ccccc32)cc1`, the AC50 in experiment [13] was 11.9 µM (active).

Broadly, the AC50 is the concentration at which the activity in the assay is half-maximal.

The values are drawn from PubChem BioAssay (EPA / NIEHS).
